Data taken from PubChem BioAssay (NCI).
About 83,000 compounds went through this panel and 20% of them were active in at least one assay; those are over-represented in the sample as a whole.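 Assay: single dose, 48 h. Readout: percent growth (0 = no net growth; negative = cell death). Active: <10.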 Unmarked numbers belong to inactive results. Calls of active or inactive are those of the source.

What was measured:
Experiment in all cases: NCI-60 one-dose screen, 48 h (100 = growth as untreated, 0 = no growth, -100 = all killed)
Conditions in all cases: 10 µM unless noted
NCI-H23 lung = system: NCI-H23 lung
NCI-H226 lung = system: NCI-H226 lung
NCI-H322M lung = system: NCI-H322M lung
HOP-62 NSCLC = system: HOP-62 NSCLC
NCI-H460 lung = system: NCI-H460 lung
HOP-92 NSCLC = system: HOP-92 NSCLC
NCI-H522 lung = system: NCI-H522 lung
A549/ATCC NSCLC = system: A549/ATCC NSCLC
786-0 renal = system: 786-0 renal
COLO 205 colon = system: COLO 205 colon
DU-145 prostate = system: DU-145 prostate
K-562 leukemia = system: K-562 leukemia
MALME-3M melanoma = system: MALME-3M melanoma
MDA-MB-231 breast = system: MDA-MB-231 breast
RXF 393 renal = system: RXF 393 renal
SF-268 CNS = system: SF-268 CNS
SF-295 CNS = system: SF-295 CNS
SF-539 CNS = system: SF-539 CNS
UACC-257 melanoma = system: UACC-257 melanoma
M14 melanoma = system: M14 melanoma

O=C1/C(=C/c2ccc(OCc3ccccc3)cc2)Oc2cc(OCCN3CCCCC3)ccc21
growth (NCI-H23 lung): 74.5% | growth (NCI-H226 lung): 89.6% | growth (NCI-H322M lung): 97.9% | growth (HOP-62 NSCLC): 95.7% | growth (NCI-H460 lung): 70.3% | growth (HOP-92 NSCLC): 70.9% | growth (NCI-H522 lung): 87.5% | growth (A549/ATCC NSCLC): 80.1% | growth (786-0 renal): 69% | growth (COLO 205 colon): 105% | growth (DU-145 prostate): 91.9% | growth (K-562 leukemia): 9.17% (active) | growth (MALME-3M melanoma): 67.8% | growth (MDA-MB-231 breast): 80.9% | growth (RXF 393 renal): 60.8% | growth (SF-268 CNS): 77.4% | growth (SF-295 CNS): 92.9% | growth (SF-539 CNS): 69.5% | growth (UACC-257 melanoma): 90% | growth (M14 melanoma): 60.8%

CC1(C)CC[C@]2(C(=O)O)CC[C@]3(C)C(=CC[C@@H]4[C@@]5(C)C/C(=C/c6ccco6)C(=O)C(C)(C)[C@@H]5CC[C@]43C)[C@@H]2C1
growth (NCI-H23 lung): -25.6% [100 µM] (active) | growth (NCI-H226 lung): -42.4% [100 µM] (active) | growth (NCI-H322M lung): -48.8% [100 µM] (active) | growth (HOP-62 NSCLC): -85.3% [100 µM] (active) | growth (NCI-H460 lung): -55.9% [100 µM] (active) | growth (HOP-92 NSCLC): -82.1% [100 µM] (active) | growth (NCI-H522 lung): -39.3% [100 µM] (active) | growth (A549/ATCC NSCLC): -4.53% [100 µM] (active) | growth (786-0 renal): -19.5% [100 µM] (active) | growth (COLO 205 colon): -80.7% [100 µM] (active) | growth (DU-145 prostate): -45% [100 µM] (active) | growth (K-562 leukemia): 10.5% [100 µM] | growth (MALME-3M melanoma): -80.7% [100 µM] (active) | growth (MDA-MB-231 breast): -77.9% [100 µM] (active) | growth (RXF 393 renal): -68.5% [100 µM] (active) | growth (SF-268 CNS): -27.2% [100 µM] (active) | growth (SF-295 CNS): -56.2% [100 µM] (active) | growth (SF-539 CNS): -83.3% [100 µM] (active) | growth (UACC-257 melanoma): -23.7% [100 µM] (active) | growth (M14 melanoma): -31.5% [100 µM] (active)

CCCCC(CCCCCC(CCCC)C1NC(C)Cc2cc(OC)c(OC)cc21)C1NC(C)Cc2cc(OC)c(OC)cc21 (stereo not given)
growth (NCI-H23 lung): -81.4% (active) | growth (NCI-H226 lung): -77.8% (active) | growth (NCI-H322M lung): -39.4% (active) | growth (HOP-62 NSCLC): -97.2% (active) | growth (NCI-H460 lung): -73.8% (active) | growth (HOP-92 NSCLC): -57.8% (active) | growth (NCI-H522 lung): -87.7% (active) | growth (A549/ATCC NSCLC): -80.9% (active) | growth (786-0 renal): -98.4% (active) | growth (COLO 205 colon): -96.9% (active) | growth (DU-145 prostate): -100% (active) | growth (K-562 leukemia): -76.8% (active) | growth (MALME-3M melanoma): -73.4% (active) | growth (MDA-MB-231 breast): -67.4% (active) | growth (RXF 393 renal): -89.4% (active) | growth (SF-268 CNS): -88.6% (active) | growth (SF-295 CNS): -70.7% (active) | growth (SF-539 CNS): -95.8% (active) | growth (UACC-257 melanoma): -80.6% (active) | growth (M14 melanoma): -90.2% (active)

Clc1ccc2nc(-c3ccc(-c4ccc(/C=N/NC5=NCCN5)cc4)s3)cn2c1
growth (NCI-H23 lung): 106% | growth (NCI-H226 lung): 94.9% | growth (NCI-H322M lung): 98.3% | growth (HOP-62 NSCLC): 98.6% | growth (NCI-H460 lung): 100% | growth (HOP-92 NSCLC): 76.5% | growth (NCI-H522 lung): 106% | growth (A549/ATCC NSCLC): 99.9% | growth (786-0 renal): 95.5% | growth (COLO 205 colon): 107% | growth (DU-145 prostate): 101% | growth (K-562 leukemia): 4.14% (active) | growth (MALME-3M melanoma): 94.3% | growth (MDA-MB-231 breast): 96.3% | growth (RXF 393 renal): 82.5% | growth (SF-268 CNS): 94.2% | growth (SF-295 CNS): 97.2% | growth (SF-539 CNS): 83.1% | growth (UACC-257 melanoma): 101% | growth (M14 melanoma): 97.7%

C#C[C@]1(O)CC[C@H]2[C@@H]3CC=C4c5nc(Nc6ccc(OC)cc6OC)sc5CC[C@]4(C)[C@H]3CC[C@@]21C
growth (NCI-H23 lung): 34.6% | growth (NCI-H226 lung): 24.2% | growth (NCI-H322M lung): 37% | growth (HOP-62 NSCLC): -11.5% (active) | growth (NCI-H460 lung): 12.4% | growth (HOP-92 NSCLC): 10.4% | growth (NCI-H522 lung): 23% | growth (A549/ATCC NSCLC): 9.68% (active) | growth (786-0 renal): -54.7% (active) | growth (COLO 205 colon): -43.2% (active) | growth (DU-145 prostate): 39% | growth (K-562 leukemia): 6.12% (active) | growth (MALME-3M melanoma): -21.8% (active) | growth (MDA-MB-231 breast): 1.72% (active) | growth (RXF 393 renal): -60% (active) | growth (SF-268 CNS): 4.95% (active) | growth (SF-295 CNS): -66.3% (active) | growth (SF-539 CNS): -59.5% (active) | growth (UACC-257 melanoma): -20.3% (active) | growth (M14 melanoma): -41.4% (active)

C#C[C@]1(O)CC[C@H]2[C@@H]3CC=C4c5nc(Nc6ncccn6)sc5CC[C@]4(C)[C@H]3CC[C@@]21C
growth (NCI-H23 lung): 77.8% | growth (NCI-H226 lung): 68.8% | growth (NCI-H322M lung): 74.3% | growth (HOP-62 NSCLC): 38.3% | growth (NCI-H460 lung): 31.2% | growth (HOP-92 NSCLC): 52.2% | growth (NCI-H522 lung): 81% | growth (A549/ATCC NSCLC): 43.4% | growth (786-0 renal): -45.2% (active) | growth (COLO 205 colon): 92.4% | growth (DU-145 prostate): 61.1% | growth (K-562 leukemia): 33.8% | growth (MALME-3M melanoma): 47.6% | growth (MDA-MB-231 breast): 34.2% | growth (RXF 393 renal): -59.1% (active) | growth (SF-268 CNS): 29.5% | growth (SF-295 CNS): -66.2% (active) | growth (SF-539 CNS): -50.1% (active) | growth (UACC-257 melanoma): -16% (active) | growth (M14 melanoma): 43.8%

CC(C)[N+](C)(C)CC(O)COc1cccc2ccccc12 (stereo not given)
growth (NCI-H23 lung): 95.5% | growth (NCI-H226 lung): 107% | growth (NCI-H322M lung): 112% | growth (HOP-62 NSCLC): 106% | growth (NCI-H460 lung): 109% | growth (HOP-92 NSCLC): 81.4% | growth (NCI-H522 lung): 114% | growth (A549/ATCC NSCLC): 101% | growth (786-0 renal): 121% | growth (COLO 205 colon): 104% | growth (DU-145 prostate): 106% | growth (K-562 leukemia): 106% | growth (MALME-3M melanoma): 103% | growth (MDA-MB-231 breast): 103% | growth (RXF 393 renal): 115% | growth (SF-268 CNS): 94% | growth (SF-295 CNS): 104% | growth (SF-539 CNS): 96% | growth (UACC-257 melanoma): 90.4% | growth (M14 melanoma): 107%
